Screening data as filed in PubChem BioAssay.
Sampled rows, rich in hits. Any-hit rate of the full collection: about 19%.
Shiga toxin inh – A qHTS for Small Molecule Inhibitors of Shiga Toxin; actives 9.2% (n = 290,000); AID 2315, 2010; inhibition, % at 38.7 µM; Vero cells, Shiga toxin protein synthesis inhibition reporter; in the data active means inhibition mostly above about 28%, no sharp cut-off; inactive means mostly below about 43%
Pf growth 48h – Primary qHTS for delayed death inhibitors of the malarial parasite plastid, 48 hour incubation. P. falciparum luciferase growth in erythrocytes, 48 h. Potency, µM (highest dose often 28.7 µM), actives largely listed as inhibitors. actives 5.9% (n = 310,000). AID 504832, 2011
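Parasite viability was followed by luminescence of a genomically integrated firefly luciferase. Cultures held 0.1% parasitemia at 2% hematocrit (final), incubated under 5% CO2 at 37 C.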
Cycloheximide cs – Cycloheximide Counterscreen for Small Molecule Inhibitors of Shiga Toxin; max response, %; actives 12% (n = 300,000); cell reporter, cycloheximide protein synthesis inhibition counterscreen; in the data active means max response mostly above about 13%, no sharp cut-off; inactive means mostly below about 14%; further: read at 38.3 µM for the half of the compounds with a filed dose
Lassa entry inh – qHTS for Inhibitors of binding or entry into cells for Lassa Virus. Lassa virus pseudotype entry inhibition, cell reporter. Potency, µM (titrated, usually from 37.9 µM), most hits filed as inhibitors. actives 1.2% (n = 300,000); calls by dose curve; tested in HEK293 cells; further: nearly all actives have a fitted effect of over 50% in size
Pf growth 96h – Primary qHTS for delayed death inhibitors of the malarial parasite plastid, 96 hour incubation. actives 6.9% (n = 320,000). P. falciparum luciferase reporter growth, 96 h. Potency, µM (doses to about 28.7 µM), actives largely listed as inhibitors
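Two parasite generations (96 h, 37 C, 5% CO2) of compound exposure in infected erythrocytes (0.05% parasitemia, 2% hematocrit). Luciferase-reporter P. falciparum; decreased luminescence indicates inhibited growth, aimed at apicoplast-acting delayed death.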
MARV entry inh – qHTS for inhibitors of binding or entry into cells for Marburg Virus. Marburg virus pseudotyped entry inhibition, cell reporter. Potency, µM (top dose mostly 37.8 µM), usual class: inhibitors. actives 1.8% (n = 300,000); calls by dose curve; tested in HEK293 cells
Numbers stand for hits; n = inactive; u = inconclusive; x = not tested or not shown; + = active, no number; [ ] = dose if it differs, or a comment. Unless noted, the call rests on the fitted dose curve; in most records, active means well fitted inhibition curve with a large enough effect; inconclusive means small, poorly fitted or top-dose-only effect, or another doubt; inactive means no such curve, though single readings can be large or run the other way.

SMILES | Shiga toxin inh | Pf growth 48h | Cycloheximide cs | Lassa entry inh | Pf growth 96h | MARV entry inh
COc1ccc2nc(NC(=O)CSc3nnnn3C)sc2c1 | 46 | n | 28 | x | n | x
COCCN(C(=O)COC(=O)/C=C/c1ccc2ccccc2n1)c1c(N)n(Cc2ccccc2)c(=O)[nH]c1=O | n | u | 11 | u | u | u
CN(C)c1cc[n+](CC(=O)Nc2ccc(Cl)cc2)cc1 | n | 0.083µM | n | x | u | x
COc1ccc(CCCc2nc3ccccc3[nH]2)cc1 | n | u | 22 | n | u | n
COc1cccc(CNc2ncc(-c3ccc(Br)cc3)n2C)c1 | x | x | x | n | x | x
COC(=O)Nc1ccc(Cl)c(Cl)c1 | n | x | n | x | x | x
C/C(=N\NC(=O)c1ccc(Cl)cc1)c1ccc(N2CCOCC2)cc1 | n | n | 25 | n | n | n
CN(C(=O)Cn1cc([N+](=O)[O-])ccc1=O)C1CCCCC1 | x | u | x | n | n | 1.26µM
O=C(COC(=O)COc1ccc(Cl)cc1Br)NC1CCCCCC1 | x | n | x | x | n | x
CN(CCC1CCOCC1)C(=O)c1cc(COc2c(F)cccc2F)on1 | n | n | 27 | x | n | x
CS(=O)(=O)c1cccc(NC(=O)c2ccc(Cl)c(Cl)c2)c1 | 54 | n | n | n | u | n
COc1ccc(-c2csc(NC(=O)C3COc4ccccc4O3)n2)cc1OC (stereo not given) | n | n | n | x | u | x
FC(F)(F)c1cccc(Cn2nnnc2-c2ccc(Cl)cc2)c1 | n | u | n | n | 8.3µM | u
Cc1cc2c(Nc3cccc(O)c3)ncnc2s1 | n | n | 18.5 | x | n | x
CN(C(=O)c1cc(-c2ccc3c(c2)OCO3)on1)c1ccccc1 | 95 | n | 34 | u | n | u
COc1ccc(C(=O)Nc2ccc3nc4n(c(=O)c3c2)CCCC4)cc1[N+](=O)[O-] | n | n | n | n | n | u
COc1ccc(CCNC(=O)Cn2ccc3cc(S(=O)(=O)N4CCCC4)ccc32)cc1OC | n | u | n | x | n | x
CC(=O)c1c(C)[nH]c(C(=O)Nc2cccc(S(=O)(=O)N(C)C)c2)c1C | n | n | 30.9 | n | n | n
N#CC1(c2ccccc2)CCN(C2CC(=O)N(c3cccc(F)c3)C2=O)CC1 (stereo not given) | n | n | n | n | 8.3µM | n
Cc1c(Br)c([N+](=O)[O-])nn1CC(=O)N1CCc2ccccc2C1 | n | n | n | n | n | n
O=[N+]([O-])c1cccc(/C([O-])=C(/C(=S)Nc2ccccc2)[n+]2ccccc2)c1 | + | n | 80 | n | u | u
C[C@H](NS(=O)(=O)c1ccc(Cl)cc1)C(=O)OCC(=O)NC(=O)Nc1ccc2c(c1)OCCO2 | 127 | n | 101 | n | n | u
O=C(O)CC(Cn1[nH]nnc1=S)c1ccccc1 (stereo not given) | n | x | n | n | n | n
CC(C)Sc1nc(-c2ccccc2)cc(=O)[nH]1 | n | n | n | n | n | n
COc1ccc(-[n+]2c(C)cc(/C=C3\Sc4ccccc4N3C)cc2C)cc1 | 62 | 0.74µM | n | x | u | x
SMILES | Shiga toxin inh | Pf growth 48h | Cycloheximide cs | Lassa entry inh | Pf growth 96h | MARV entry inh
Cc1nc(SCC(=O)Nc2nc3ccccc3s2)n[nH]1 | 69 | n | 54 | n | u | n
Cc1cccc(N2CCN(C(=O)C3CCN(c4ncnc5c4nc4n5CCCCC4)CC3)CC2)c1C | n | n | n | u | u | x
CC1=NN(c2ccccc2)C(=O)C1N=Nc1cccc(O)c1 (stereo not given) | 86 | n | 43 | n | n | u
COc1cccc(C(C(=O)Nc2ccc(F)cc2)N(C(=O)Cn2nnc3ccccc32)C2CC2)c1 (stereo not given) | n | u | n | n | 10µM | n
O=C(Nc1ccc(F)cc1)c1ccc(CSc2ccc(Cl)cc2)o1 | n | n | n | n | n | u
Cc1ccc2nc(-c3ccncc3)cc(C(=O)N3CCOCC3)c2c1 | n | n | n | n | 10µM | n
C[C@@H](NC(=O)/C(C#N)=C/c1ccc(O)c(O)c1)c1ccccc1 | x | u | x | n | u | u
CC(=O)Nc1nonc1NC(=O)c1ccc(F)cc1 | n | x | n | n | n | n
CCCCN1C(=O)C(=O)NC[C@@H]1C(C)CC (stereo not given in full) | n | n | n | x | n | x
CCCCOc1cc(C)nc(NCc2ccccc2)n1 | n | 13µM | n | u | u | u
CC(=O)NC1C(=O)N=C(SCC(=O)NC2CCCCC2)NC1=O (stereo not given) | 57 | n | 22 | n | u | n
Cc1ccccc1OCc1nnc(SCC(=O)O)n1Cc1ccccc1 | n | n | n | n | u | u
CCn1c(/C=C/c2ccccc2)nc2ccccc2c1=O | n | n | n | x | n | x
O=C(Oc1ccccc1N1C(=O)C2CCCCC2C1=O)c1ccc(Cl)cc1 (stereo not given) | n | n | n | n | n | n
Cc1onc(-c2ccccc2)c1C(=O)NNC(=S)NC(=O)/C=C/c1ccccc1 | n | n | n | n | n | u
Cc1ccsc1C1Nc2ccc3ncccc3c2C2=C1C(=O)CCC2 (stereo not given) | n | 10.4µM | n | u | 4.65µM | u
COc1ccccc1CCNC(C)CCc1ccc(O)cc1 (stereo not given) | n | n | n | x | n | x
c1ccc2nc(-c3ccc(-n4ccnc4)cc3)ccc2c1 | 61 | n | 35 | x | n | x
COc1ccccc1-c1cc(C(=O)N/N=C/c2ccc(C)o2)c2ccccc2n1 | n | u | n | u | u | u
Cc1cnc(NCCc2ccccc2)s1 | n | u | n | x | n | x
Cc1ccccc1C(=O)Nc1ccccc1 | n | n | n | n | u | u
Cc1ccc2[nH]c3c(NCCN4CCOCC4)ncnc3c2c1 | 52.6 | 4.15µM | 14.1 | u | n | n
COc1ccc(Cl)cc1C(=O)NNC(=O)c1cccs1 | x | x | x | n | x | n
CC1Nc2ccccc2C(=O)N1NC(=O)c1ccc(Br)cc1 (stereo not given) | n | n | n | n | 8.28µM | n
Cc1ccc(C(=O)Cc2cc3ccccc3oc2=O)c(C)c1 | 67 | n | 57 | x | u | x
SMILES | Shiga toxin inh | Pf growth 48h | Cycloheximide cs | Lassa entry inh | Pf growth 96h | MARV entry inh
c1ccc(C(c2nnnn2C2CCCCC2)N2CCc3ccccc3C2)nc1 (stereo not given) | n | n | n | n | u | n
C=C1CC(C(=O)N/N=C/c2ccccc2)C1 | 41 | n | 40 | n | n | u
O=C(Nc1ccc2c(c1)OCO2)[C@@H]1[C@@H]2C(=O)N(C3CCCCC3)C(=O)[C@@H]2C2c3ccccc3C=CN21 (stereo not given in full) | n | u | n | x | n | x
COc1ccccc1N1C(=O)C2C3C=CC(CC3)C2C1=O (stereo not given) | n | 10µM | n | n | n | n
CCN(c1ccccc1)c1cc2ccccc2c(=O)[nH]1 | n | u | n | n | n | n
CC(OC(=O)c1ccccc1Nc1ccc(SC(F)F)cc1)C(N)=O (stereo not given) | n | n | n | u | n | n
